Compound activity deposited in PubChem BioAssay by National Center for Advancing Translational Sciences (NCATS).
A selection: hits, their analogues and other compounds. The true share with any hit is near 11%.
HP1b binding inh: inhibitors of HP1-beta chromodomain binding to methylated histone tails; P83916; AlphaScreen HP1-beta / biotin-H3K9me3 peptide binding; Potency, µM (series often up to 114 µM), for inactives: top-dose activity change, negative = inhibition, actives largely listed as inhibitors; 0.56% of 390,000 active; AID 540317; note: nearly all actives have a fitted effect of over 70% in size
Target sequence (P83916 whole entry, looked up): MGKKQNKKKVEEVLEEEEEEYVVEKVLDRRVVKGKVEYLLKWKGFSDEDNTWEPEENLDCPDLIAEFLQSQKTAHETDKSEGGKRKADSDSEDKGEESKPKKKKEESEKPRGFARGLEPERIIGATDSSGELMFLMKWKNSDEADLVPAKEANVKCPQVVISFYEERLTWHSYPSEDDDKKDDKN
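Compound inhibition of the preformed complex between 50 nM HP1-beta and 50 nM biotinylated H3K9me3 peptide was read by AlphaScreen. Buffer was PBS pH 7.4 with 0.01% Tween-20. Incubations ran 30 min at room temperature, with 10 ug/mL donor/acceptor beads.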
BAZ2B inh: blocks human BAZ2B; Q9UIF8; AlphaScreen BAZ2B-H3K14Ac peptide displacement; 4.4% of 360,000 active; Potency, µM (highest dose often 114 µM), without a hit: top-dose activity change, negative = inhibition, most hits filed as inhibitors; note: % is set by controls: 0 for no effect and ±100 for the full control effect; nearly all actives have a fitted effect of over 60% in size
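AlphaScreen displacement: compounds (up to 110uM) incubated 30 min at room temperature with a preformed 50 nM BAZ2B/50 nM biotinylated H3K14Ac peptide complex in PBS pH 7.4 with Tween-20. Donor and acceptor beads at 10 ug/mL final added, 20 min light-protected before reading.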
JMJD2A Tudor: blocks the human JMJD2A Tudor domain; AlphaScreen JMJD2A-Tudor / H3K4me3 peptide binding; Potency, µM (highest dose often 114 µM), without a hit: at the highest dose activity change, negative = inhibition, usual class: inhibitors; 4.4% of 390,000 active; AID 504339; note: % is set by controls: 0 for no effect and ±100 for the full control effect; nearly all actives have a fitted effect of over 50% in size
G9a block: blocks human histone lysine methyltransferase G9a; Q96KQ7; G9a H3K9 monomethylation, AlphaScreen, 2 h; Potency, µM (titrated, usually from 102 µM), inactives show top-dose activity, negative = inhibition, hits mostly inhibitors; 8.8% of 350,000 active; AID 504332; note: % is set by controls: 0 for no effect and ±100 for the full control effect; nearly all actives have a fitted effect of over 75% in size
Target sequence (Q96KQ7 913-1193 limits assumed): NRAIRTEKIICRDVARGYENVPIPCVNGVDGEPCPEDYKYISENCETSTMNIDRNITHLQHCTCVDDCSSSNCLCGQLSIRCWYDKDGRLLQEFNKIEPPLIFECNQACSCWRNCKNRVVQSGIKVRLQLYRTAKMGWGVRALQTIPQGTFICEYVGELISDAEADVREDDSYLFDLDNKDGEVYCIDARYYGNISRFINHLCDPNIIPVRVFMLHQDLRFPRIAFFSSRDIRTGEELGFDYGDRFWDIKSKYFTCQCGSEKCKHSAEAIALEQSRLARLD
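Compounds were preincubated with 20 nM G9a for 15 min, after which biotinylated H3K9 peptide (500 nM) and SAM (20 uM) started a 2 h room-temperature reaction. Monomethylated product was quantified by antibody-based AlphaScreen chemiluminescence.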
L3MBTL1 inh: inhibitors of human L3MBTL1; Q9Y468; AlphaScreen L3MBTL1–H3K9me1 peptide binding; Potency, µM (series often up to 57.1 µM), for the others: top-dose activity, negative = inhibition, most hits filed as inhibitors; 0.66% of 230,000 active; AID 485360; note: % is set by controls: 0 for no effect and ±100 for the full control effect; nearly all actives have a fitted effect of over 60% in size
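AlphaScreen assay: L3MBTL1 (50 nM final) was preincubated 30 min at room temperature with biotinylated H3(1-15)K9me1 peptide (75 nM final), then 30 min with library compounds; streptavidin donor and nickel chelate acceptor beads (10 ug/mL final) added, 30 min dark.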
Numbers without * were called inactive; ? = inconclusive; / = no result given; [ ] = another dose, or the depositor's remark. Calls come from the whole dose curve; as a rule, active = well fitted inhibition curve with a large enough effect; inconclusive = small, poorly fitted or top-dose-only effect; inactive = no such curve, though single readings can be large or run the other way. Potency is the fitted concentration of half-maximal effect.

SMILES	HP1b binding inh	BAZ2B inh	JMJD2A Tudor	G9a block	L3MBTL1 inh
FC1(F)C(F)(F)C(F)(F)C2(F)C(F)(F)C(F)(F)C(F)(F)C(F)(F)C2(F)C1(F)F (stereo unspecified)	/	/	/	3%[12.7 µM]	/
S=C(NCCc1ccccc1)Nc1ccccn1	?	-24%	-13%	1.4µM*	0%
COc1cccc(Nc2ncc3nc(C)c(=O)n(CCc4ccccc4)c3n2)c1	/	/	/	0%[0.501 µM]	/
Cn1c(N2CCN(C(c3ccccc3)c3ccccc3)CC2)nc2c1c(=O)[nH]c(=O)n2C	32%	-1%	-11%	-1%	/
COC(=O)[C@@]1(Cc2ccc(OC)cc2)[C@H]2c3cc(C(=O)N(C)C)n(CCSCCO)c3C[C@H]2CN1C(=O)c1ccccc1	18%	?	-26%	56µM*	-8%
Cc1ccc(-n2c(=O)c3sccc3n(CC(=O)NCc3ccco3)c2=O)cc1	20%	14%	-12%	79µM*	-7%
CN(C(=O)Cn1nc(Cc2cccnc2)c2ccccc2c1=O)c1cccc(C(F)(F)F)c1	51%	-8%	-20%	-19%[59 µM]	/
CCN(c1cc(C)cc(C)c1)S(=O)(=O)c1nnc(NC(=O)c2ccccc2C)s1	21%	-6%	-15%	-25%[59 µM]	/
CCc1ccc(CN(Cc2ccco2)c2cnc(S(C)(=O)=O)nc2C(=O)Nc2c(C)cccc2C)cc1	17%	?	?	?	/
O=C1CNC(=O)/C1=C\N1CCN(C(c2ccccc2)c2ccccc2)CC1	78%	-31%	-18%	45µM*	1%
COc1cccc(/C=c2\sc3nc(-c4cccs4)nn3c2=O)c1OC	-19%	-24%	-21%	-42%[59 µM]	7%
CC1=C(C(=O)OCC2CCCCC2)C(c2ccc(Cl)cc2)CC(=O)N1 (stereo unspecified)	10%	-12%	-16%	-3%[59 µM]	/
CCOC(=O)[C@H](CCc1ccccc1)N[C@@H](C)C(=O)N1C(C(=O)O)C[C@@H]2CCC[C@@H]21 (stereo partly specified)	67%	6%	-5%	6%[12.7 µM]	12%
COCCNC(=S)N/N=C/c1ccc(N2CCOCC2)cc1	31%	-39%	-24%	7%[59 µM]	-5%
O=[N+]([O-])c1cc([N+](=O)[O-])c(Oc2cc(Cl)ccc2Cl)cc1NC1CCCCCCC1	2%	?	?	40µM*	0%
CC(=O)c1cc(-c2ccccc2)n(CC(=O)N2CCC(C)CC2)c1C	0%	50µM*	-11%	21%[59 µM]	20%[11.4 µM]
NC(CC(=O)NC(c1ccccc1)(c1ccccc1)c1ccccc1)C(=O)O (stereo unspecified)	12%	-11%	0%	-3%	/
COc1ccc(C(=S)N2CCN(c3ccccc3C)CC2)cc1	-10%	-28%	-30%	8.9µM*	/
COC(=O)C1=C(C)NC(=O)/C1=C\c1cc(C)n(-c2ccc(F)cc2)c1C	-20%	?	?	/	-7%
O=C(Nc1cc(S(=O)(=O)Nc2ccc(Cl)cc2)ccc1N1CCCCC1)c1ccc(F)cc1Cl	?	-32%	-22%	10µM*	-6%
C=CCOc1ccc(/C=C2/C(=O)ON=C2C)cc1OC	27%	-35%	-13%	50µM*	/
Cc1ccc2nc(-c3ccc(NC(=O)CSCC(=O)O)cc3)sc2c1	12%	-12%	-13%	4%[12.7 µM]	3%
COC(=O)Cc1[nH]n(-c2nc3ccccc3s2)c(=O)c1C(C)=Nc1ccc(Cl)cc1	7%	25µM*	22µM*	-121%[59 µM]	-12%
Cc1cc2c(s1)c1cnn(Cc3cccc(C(F)(F)F)c3)c(=O)c1n2C	/	/	-28%	/	/
Cc1cccc(N2CCN(C(=O)CN3C(=O)COc4ccc(S(=O)(=O)N5CCCCCC5)cc43)CC2)c1C	12%	-21%	-27%	-32%[59 µM]	/
SMILES	HP1b binding inh	BAZ2B inh	JMJD2A Tudor	G9a block	L3MBTL1 inh
Cc1cccc(CSc2ncc(Cl)c(C(=O)Nc3sc4c(c3C(N)=O)CCCC4)n2)c1	36%	-2%	2%	3%[59 µM]	/
CCC1CCCCN1CC(O)COCc1cccc(OC)c1 (stereo unspecified)	-8%	-16%	-8%	13%	/
CCOC(=O)c1cc(-c2ccc(F)cc2)n(CCC(=O)Nc2cc(OC)cc(OC)c2)c1C	?	-14%	?	?	/
CC(=O)Nc1ccc(SCC(=O)c2cc(C)ccc2C)cc1	32%	-37%	-1%	?	/
COc1ccc(CN2C(=NC(=O)C3CC3)SC3CS(=O)(=O)CC32)cc1OC (stereo unspecified)	32%	-10%	-7%	-12%	/
Cc1ccccc1C(=O)Nc1ccc(N2CCCC2)cc1	-13%	?	28µM*	3.2µM*	-13%
